# Screens: PubChem, The Scripps Research Institute Molecular Screening Center
# NCOA1 inh – inhibits human SRC1 coactivator; Q15788; HEK293 GAL4-SRC1 luciferase reporter, luminescence; 360,000 tested, 0.12% active; inhibition, % at 3.6 µM; AID 588354;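 active = inhibition above the campaign mean plus 3 SD, with each screening campaign given its own cutoff, cut at about 60% in these data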
# LRH-1 inv ag – suppresses constitutive activity of human LRH-1; 360,000 tested, 0.13% active; inhibition, % at 3.6 µM; HEK293T StAR-luciferase reporter, LRH-1 transfected, 24 h; O00482;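 active = inhibition above the mean inhibition of all tested compounds plus 3 SD, cut at about 73% in these data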
# NCOA2 inhibitor – human SRC2 (NCOA2) inhibition. HEK293 GAL4-SRC2 luciferase reporter, luminescence. inhibition, % at 9 µM. 370,000 tested, 0.17% active. Q15596;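 active = inhibition above the mean inhibition of all tested compounds plus 3 SD, set per campaign, cut at about 52% in these data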
# COUP-TFII inh – inhibitors of human COUP-TFII (NR2F2); P24468; HEK293T NGFI-A luciferase reporter, luminescence; inhibition, % at 8.6 µM; 370,000 tested, 0.7% active; AID 686940;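 active = inhibition above a per-plate cutoff, mean inhibition of test wells between control levels plus 3 SD, cut at about 38% in these data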;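 note: cells cotransfected with COUP-TFII expression vector driving the NGFI-A reporter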
# Target sequence (P24468 whole entry, looked up): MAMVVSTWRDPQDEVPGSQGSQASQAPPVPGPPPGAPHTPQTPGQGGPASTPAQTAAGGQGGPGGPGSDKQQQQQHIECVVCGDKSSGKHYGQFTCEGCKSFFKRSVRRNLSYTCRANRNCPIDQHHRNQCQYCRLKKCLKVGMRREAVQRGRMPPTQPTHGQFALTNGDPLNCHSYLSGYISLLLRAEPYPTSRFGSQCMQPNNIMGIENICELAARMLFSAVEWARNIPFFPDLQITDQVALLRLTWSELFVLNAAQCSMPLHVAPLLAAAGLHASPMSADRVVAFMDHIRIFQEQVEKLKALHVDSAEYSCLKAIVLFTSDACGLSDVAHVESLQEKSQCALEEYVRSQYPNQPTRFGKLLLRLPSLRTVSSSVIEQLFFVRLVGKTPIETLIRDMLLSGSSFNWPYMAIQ
# NCOA3 inh – human NCOA3 inhibition | Q9Y6Q9 | HEK293 GAL4-SRC3 luciferase reporter, luminescence | inhibition, % at 3.6 µM | 360,000 tested, 0.17% active | AID 588352;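 active = inhibition above a per-campaign cutoff, the mean of all compounds plus 3 SD, cut at about 60% in these data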;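 note: higher means less SRC3-driven luciferase light from the GAL4 reporter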
# GalR3 antag – human GalR3 antagonism; O60755; HEK293 GalR3-CNG cAMP membrane potential fluorescence; galR3 body fused to GalR1 C-terminus; inhibition, % at 3 µM; 360,000 tested, 0.44% active; AID 651719;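 active = inhibition above the screen-wide average plus 3 SD, cut at about 13% in these data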;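 note: forskolin and galanin both at EC90 stimulate the cells; cAMP rise reported by CNG channel membrane potential dye signal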
# VP16 Luc counter – counter-screen for COUP-TFII antagonists: inhibitors of VP16 | shares compounds with COUP-TFII inh | HEK293 Gal4-VP16 luciferase reporter, luminescence | inhibition, % at 8.5 µM | 2,500 tested, 25% active | AID 687007; in the data active = inhibition above about 13%
# NR2F2 inh conf – confirmation of human COUP-TFII (NR2F2) inhibitors | HEK293 NGFI-A luciferase reporter, luminescence | 2,500 tested, 45% active | shares compounds with COUP-TFII inh | inhibition, % at 8.5 µM;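 active = mean inhibition over three repeats above a set limit taken from the earlier primary screen, cut at about 38% in these data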
# Numbers stand for hits; - = inactive; . = no result given. Rows were chosen to be rich in hits. Some 1.1% of all compounds tested hit in one or more screens of this group.
SMILES,NCOA1 inh,LRH-1 inv ag,NCOA2 inhibitor,COUP-TFII inh,NCOA3 inh,GalR3 antag,VP16 Luc counter,NR2F2 inh conf
CCOc1ccc(NC(=O)Cn2cc(C(C)=O)c3ccccc32)cc1,-,-,-,-,-,-,.,.
Cc1cc(=O)[nH]c(SCC(=O)/C=C2\N(C)c3ccccc3C2(C)C)n1,-,-,-,42,-,-,-,-
CCOC(=O)N1CCN(C(=O)c2ccc3c(c2)N(C)C(=O)/C(=C\c2ccc(OCC)c(OC)c2)S3)CC1,-,-,-,51,-,-,-,-
Cc1nc2ccccn2c1C(=O)NC1CCCc2ccccc21 (stereo not drawn),-,-,-,42,-,-,-,-
CC(=O)c1cn(CC(=O)Nc2ccccc2C)c2ccccc12,-,-,-,38,-,-,-,-
CC(=O)Nc1ccc(NC(=O)C2(C)Cc3c(-c4cccc(C(N)=O)c4)ccnc3O2)cc1 (stereo not drawn),-,-,-,-,-,-,.,.
Cc1cccc(OCc2nnc(N)s2)c1C,-,-,-,-,-,-,.,.
O=[N+]([O-])c1ccc(C[n+]2cccc3c4ccccc4ccc32)cc1,-,-,-,58.2,-,-,-,-
O=C(Sc1cccc2cccnc12)c1ccccc1Br,-,-,-,-,-,-,.,.
Cc1ccc2[nH]c3c(NCc4ccco4)ncnc3c2c1,-,-,-,47,-,-,-,-
C#Cc1ccc(CN2CCC(C(=O)Nc3ccc(Oc4ccccc4)nc3)CC2)cc1,-,-,-,49,-,-,-,-
CCc1ccccc1N=C1SCC(=O)N1C,-,-,-,-,-,-,.,.
COc1ccc(NC(=O)c2cc3c(s2)CCC(C)C3)cc1S(=O)(=O)N1CCOCC1 (stereo not drawn),-,-,-,60.2,-,-,-,-
CSCC[C@@H](C(=O)NCCCCCCCCCCC(=O)N1CCNCC1)n1cc(CCO)nn1,-,-,-,-,-,-,.,.
COc1ccc(N(CCOc2ccccc2)S(=O)(=O)c2ccccc2)cc1,-,-,-,-,-,-,.,.
C=CCCC1CN(Cc2ccc(OC)cc2)S(=O)(=O)c2c(NCc3cc(OC)c(OC)c(OC)c3)cccc2O1 (stereo not drawn),.,.,-,43,.,-,-,-
Cc1cccc(N2CCN(C(=O)Cc3ccc(-n4c(=O)[nH]c5ccsc5c4=O)cc3)CC2)c1C,-,-,-,-,-,-,.,.
CCC[N+]1(CC#CCC(c2ccccc2)c2ccccc2)CCCCC1,-,-,-,52,-,-,-,-
O=C(NCCc1cn2ccccc2n1)c1ccccc1F,-,-,-,-,-,-,.,.
O=C(Nc1cccc(S(=O)(=O)N2CCCCCC2)c1)C1CCN(C(=O)c2ccc(Cl)cc2)CC1,-,-,-,42,-,-,-,-
COc1cccc(CNc2nc3cc(-c4ccccc4)sc3c(=O)n2C)c1OC,-,-,-,-,-,-,.,.
Cc1ccc(C(=O)N2c3ccccc3NC(=O)C2C)cc1 (stereo not drawn),-,-,-,-,-,-,.,.
Cc1cc(C(=O)COc2cccnc2[N+](=O)[O-])c(C)n1-c1ccccc1F,-,-,-,47.5,-,-,-,-
O=C(Nc1ccc(CN2CCOCC2)cc1)c1ccc(-c2cccc(Cl)c2)o1,-,-,-,61.5,-,-,-,-
COc1ccc(OCC(=O)Nc2ccc(N3CCN(C(=O)c4ccccc4)CC3)c(Cl)c2)cc1,-,-,-,59,-,-,-,-
SMILES,NCOA1 inh,LRH-1 inv ag,NCOA2 inhibitor,COUP-TFII inh,NCOA3 inh,GalR3 antag,VP16 Luc counter,NR2F2 inh conf
COC(=O)c1cc(S(=O)(=O)N2CCOCC2)c(Cl)cc1N1CCOCC1,-,-,-,-,-,-,.,.
CC(C)c1ccc(/C=C/C(=O)Nc2ccc(CN3CCOCC3)cc2)cc1,-,-,-,-,-,-,.,.
COc1ccc(C(=O)Nc2ccc3nc(N4CCOCC4)sc3c2)cc1OC,-,-,-,-,-,-,.,.
O=C(Nc1nc(-c2ccccc2)cs1)c1ccc2c(c1)S(=O)(=O)c1ccccc1C2=O,-,-,-,-,-,-,.,.
O=C(CCCN1C(=O)/C(=C/c2ccccc2Cl)SC1=S)NCCCN1CCOCC1,-,-,78.6,62.8,-,-,-,-
O=C(Nc1nc(-c2cccs2)cs1)c1ccc(S(=O)(=O)N2CCCC2)cc1,-,-,-,-,-,-,.,.
CCOc1ccccc1NC(=O)CSc1nc2[nH]ncc2c(=O)[nH]1,-,-,-,-,-,-,.,.
O=C(Nc1ccc(Cl)c(S(=O)(=O)N2CCOCC2)c1)c1ccc(Cl)nc1,-,-,-,44.1,-,-,-,-
O=C(Nc1cccc(S(=O)(=O)N2CCCCCC2)c1)c1ccc(Cl)nc1,-,-,-,41,-,-,-,-
CCC(C)[C@H]1CNC(=O)C(=O)N1CC(C)(C)C (stereo partly drawn),.,-,-,-,.,-,.,.
O=S1(=O)CCN(Cc2csc(-c3cccs3)n2)CC1,-,-,-,-,-,-,.,.
COc1cc(/C=N/NC(=O)c2cccc([N+](=O)[O-])c2)cc(OC)c1O,-,-,-,-,-,-,.,.
COc1cccc(C(=O)N2N=C(c3cccc(OC)c3)CC2(O)C(F)(F)F)c1 (stereo not drawn),-,-,-,-,-,-,.,.
CCOC(=O)C(NCc1ccco1)(NC(=O)c1ccccc1)C(F)(F)F (stereo not drawn),-,-,-,-,-,-,.,.
CCN(CC)S(=O)(=O)c1ccc(/C=C/C(=O)Nc2ccc(F)c(F)c2F)cc1,-,-,-,62.5,-,-,-,47.4
COc1ccc(CNc2cc(C)nc3ncnn23)c(OC)c1,-,-,-,65,-,-,-,-
CC(=O)c1cccc(NC(=O)CSc2ccc(-c3sc(C)nc3C)nn2)c1,-,-,-,-,-,-,.,.
COc1cccc2c(=O)cc(C)n(CC(=O)Nc3cccc(C)c3)c12,-,-,-,47,-,-,-,-
O=C(c1cc(COc2ccc3ncccc3c2)on1)N1CCCCCC1,-,-,-,43,-,41,-,49
O=C(NCCC(=O)N(Cc1ccco1)Cc1cccs1)c1ccc(Br)cc1,-,-,-,-,-,-,.,.
O=C(Nc1ccc(C(=O)OC2CCCCC2)cc1)c1ccncc1,-,-,-,53,-,-,-,-
CCOc1ccc(-c2nc(CSCC(=O)N3CCN(c4cccc(OC)c4)CC3)c(C)o2)cc1,-,-,59,66,-,.,17,44
